# Laboratory results from ChEMBL document CHEMBL4513146, “CO-ADD screening of Karazin Kharkiv National University (Ukraine) compounds”.
# Measured potencies and affinities stand elsewhere.
# Experiments:
# Staphylococcus aureus = details: Concentration 32 ug.mL-1;; ASSAY_TEST Inhibition of Bacterial Growth; detection method Absorption (OD600); MEDIA CAMHB; plate type 384well; NBS; CORNING #3640; time 18 hr
# Escherichia coli = details: Concentration 32 ug.mL-1;; ASSAY_TEST Inhibition of Bacterial Growth; detection method Absorption (OD600); MEDIA CAMHB; plate type 384well; NBS; CORNING #3640; time 18 hr
SMILES,Inhibition (Staphylococcus aureus) [%],Inhibition (Escherichia coli) [%]
Cc1ccccc1Nc1cc(C)n2c(=O)n(CCc3ccccc3)nc2n1,-11.65,-1.35
O=c1c2sccc2n2c(=O)n(Cc3cccc(F)c3)nc2n1Cc1cccs1,-6.6,-12.16
Cc1cc(C)cc(N(Cc2ccccc2F)S(=O)(=O)c2cccn3c(C)nnc23)c1,15.31,-0.2
CCc1cccc(NC(=O)CSc2nnc3c(=O)n(-c4cccc(OC)c4)ccn23)c1,9.81,-1.21
CC(C)(C)Sc1ccc2nn(CC(=O)N3CCN(c4ccc(F)cc4)CC3)c(=O)n2n1,4,5.62
COc1cccc(-n2ccn3c(SCC(=O)Nc4cc(Cl)ccc4OC)nnc3c2=O)c1,8.75,-1.77
O=S(=O)(c1ccc2nncn2c1)N(Cc1cc(F)cc(F)c1)c1ccc(F)cc1,2.59,-3.43
COc1ccc(NC(=O)Cn2nc3ccc(SC(C)(C)C)nn3c2=O)cc1Cl,-0.4,-6.93
Cc1ccc(Oc2nccn3c(=O)n(CC(=O)Nc4cccc(Cl)c4)nc23)cc1,-3.9,-9.06
COc1ccc(NC(=O)Cn2nc3nc(N4CCCCCC4)ccn3c2=O)cc1Cl,-1.58,-10.88
COc1ccc(NC(=O)CSc2nc3ccccc3n3cnnc23)cc1OC,12.3,2.46
Cc1cc2nn(CC(=O)Nc3ccc(C)c(F)c3)c(=O)n2c(Nc2ccc(C)c(F)c2)n1,6.9,-1.96
COc1ccc(-c2cc3c4nnc(SCC(=O)Nc5cc(F)ccc5C)n4ccn3n2)cc1,-23.41,-20.36
COc1cccc(Oc2nccn3c(=O)n(CC(=O)Nc4ccc5c(c4)OCO5)nc23)c1,9.63,-4.07
CCOC(=O)c1ccc(NC(=O)Cn2nc3ccc(SC(C)(C)C)nn3c2=O)cc1,-4.89,-11.53
COc1ccc(N2CCN(C(=O)Cn3nc4c(Sc5cccc(C)c5)nccn4c3=O)CC2)cc1,0.43,-16.62
CCOc1ccc(NC(=O)Cn2nc3ccc(Sc4cccc(F)c4)nn3c2=O)cc1,2.36,-8.51
COc1ccc(-c2cc3c4nn(CC(=O)Nc5cc(C)ccc5OC)c(=O)n4ccn3n2)cc1,1.5,-0.57
Cc1ccc(NC(=O)Cn2nc3ccc(SC(C)C)nn3c2=O)cc1F,-3.37,-1.63
Cc1nnc2c(=O)n(CC(=O)Nc3ccccc3F)c3ccccc3n12,-11.2,1.77
CC(C)c1nnc2c(SCC(=O)Nc3ccc(Br)cc3)nc3ccccc3n12,1.25,1.75
Cc1ccc(Sc2nccn3c(=O)n(CC(=O)Nc4cc(Cl)ccc4C)nc23)c(C)c1,-0.43,-11.77
CCc1nnc2c(=O)n(CC(=O)Nc3ccc(C(C)C)cc3)c3ccccc3n12,12.36,0.11
O=S(=O)(c1cccn2cnnc12)N(Cc1cccc(F)c1)c1cccc(Cl)c1,6.21,-7.43

SMILES,Inhibition (Staphylococcus aureus) [%],Inhibition (Escherichia coli) [%]
Cc1ccc(NC(=O)Cn2nc3c(N4CCCC4)nccn3c2=O)cc1Cl,3.49,-0.46
Cc1ccc(Sc2nccn3c(=O)n(CC(=O)Nc4cccc(Br)c4)nc23)c(C)c1,-7.2,-13.08
Cc1ccc(NC(=O)Cn2nc3c4c5c(sc4ncn3c2=O)CCCC5)c(Cl)c1,-4.74,-9.07
CCc1nnc2c(SCC(=O)Nc3ccc(C)cc3Cl)nc3ccccc3n12,2.52,2.69
COc1cccc(CSc2nnc3c(=O)n(-c4ccccc4OC)ccn23)c1,-2.45,1.01
COc1ccc(-c2cc3c4nn(CC(=O)Nc5c(C)cccc5C)c(=O)n4ccn3n2)cc1,3.68,-1.14
COc1ccc(-c2cc3c4nn(CC(=O)Nc5ccc(C)cc5)c(=O)n4ccn3n2)cc1,-0.62,1.25
CCOc1ccc(C(=O)Cn2nc3n(Cc4ccccc4OC)c(=O)c4sccc4n3c2=O)cc1,-7.18,-6.25
COc1ccc(CNC(=O)Cn2nc3c(SCc4ccc(Cl)cc4)nccn3c2=O)cc1,-6.61,-12.31
Cc1ccc(Oc2nccn3c(=O)n(CC(=O)Nc4ccccc4Br)nc23)cc1,10.09,-0.96
COc1cc(OC)c(NC(=O)Cn2nc3c(Oc4ccc(C)cc4)nccn3c2=O)cc1Cl,4.71,-4.58
Cc1ccc(Nc2cc(C)n3c(=O)n(CCOc4ccc(F)cc4)nc3n2)cc1,8.99,-0.82
CC(C)c1nnc2c(=O)n(CC(=O)Nc3cc(Cl)ccc3Cl)c3ccccc3n12,3.75,5.3
COc1ccc(N2CCN(C(=O)Cn3nc4c(Oc5cccc(C)c5C)nccn4c3=O)CC2)cc1,7.43,-1.11
O=C(Cn1nc2c3cc(-c4ccc(Cl)cc4)nn3ccn2c1=O)Nc1ccc2c(c1)OCO2,8.69,2.9
N#Cc1cccc(Cn2nc3ccc(S(=O)(=O)N4CCCCCC4)cn3c2=O)c1,10.44,-2.41
COc1cc(OC)c(NC(=O)Cn2nc3ccc(-c4ccc(C)c(C)c4)nn3c2=O)cc1Cl,2.47,-7.33
CCc1nnc2c(SCC(=O)Nc3ccc(Cl)cc3)nc3ccccc3n12,15.07,2.66
CSc1ccc(CNC(=O)Cn2nc3c(N4CCOCC4)nccn3c2=O)cc1,19.42,-0.45
O=C(Cn1nc2c(Sc3cccc(F)c3)nccn2c1=O)N1CCN(c2ccccc2)CC1,1.07,1.18
O=c1n(Cc2cccc(Cl)c2)nc2ccc(-c3ccccc3)nn12,13.35,0.79
COC(=O)c1ccc(NC(=O)CSc2nc3ccccc3n3c(C(C)C)nnc23)cc1,12.04,-0.7
CCCc1nnc2c(=O)n(CC(=O)Nc3ccc(NC(C)=O)cc3)c3ccccc3n12,9.51,-0.84
CC(C)c1ccc(NC(=O)Cn2nc3c(N4CCCCC4)nccn3c2=O)cc1,-8.03,-4.05

SMILES,Inhibition (Staphylococcus aureus) [%],Inhibition (Escherichia coli) [%]
COc1ccc(-n2ccn3c(-c4cccc([N+](=O)[O-])c4)nnc3c2=O)cc1,3.65,-6.72
CCCN(C)c1nccn2c(=O)n(CC(=O)Nc3cccc(C(C)=O)c3)nc12,10.12,-7.5
O=C(Cn1nc2ccc(-c3ccc(Cl)cc3)nn2c1=O)N1CCN(c2ccccc2)CC1,-1.88,-5.05
Cc1ccc(Oc2nccn3c(=O)n(CC(=O)NCCC4=CCCCC4)nc23)cc1,4.93,-4.1
CCCCn1c(=O)c2sccc2n2c(=O)n(CC(=O)N3CCCC(C(=O)OCC)C3)nc12 (centres undefined),0.89,-5.26
COc1ccc(NC(=O)Cn2nc3ccc(-c4ccccc4)nn3c2=O)cc1,6.57,-0.4
COc1ccccc1CNC(=O)Cn1nc2c(N3CCCCCC3)nccn2c1=O,17.1,-0.92
Cc1cccc(NC(=O)CSc2nnc3ccc(C(=O)Nc4cccc(F)c4)cn23)c1C,10.8,-1.92
O=c1c2sccc2n2c(=O)n(Cc3cccc(Cl)c3)nc2n1CCc1ccccc1,10.13,1.01
O=C(Cn1nc2c(Sc3cccc(F)c3)nccn2c1=O)Nc1ccc(Br)cc1,3,-5.66
CC(C)c1nnc2c(SCC(=O)Nc3ccc(Br)cc3F)nc3ccccc3n12,6.04,-1.36
COc1ccccc1-n1ccn2c(SCc3cccc(Cl)c3)nnc2c1=O,-2.16,-0.92
Cc1cccc(C)c1NC(=O)Cn1nc2ccc(SCc3ccc(Cl)cc3)nn2c1=O,-3.66,-13.3
Cc1ccc(CNC(=O)Cn2nc3ccc(SC4CCCCC4)nn3c2=O)cc1,11.69,-11.87
COc1ccc(Cl)cc1NC(=O)Cn1nc2c(Sc3ccc(C)cc3C)nccn2c1=O,-3.15,-8.38
COc1ccc(N(Cc2cccc(F)c2)S(=O)(=O)c2ccc3nncn3c2)cc1,-9.11,1.35
COc1ccccc1-n1ccn2c(SCc3cc(C)ccc3C)nnc2c1=O,12.05,-5.03
O=C(Cn1nc2ccc(SCc3ccc(Cl)cc3)nn2c1=O)NC1CCCCC1,0.02,-9.74
Cc1ccc(Cl)cc1NC(=O)Cn1nc2c(SC3CCCCC3)nccn2c1=O,6.67,-3.22
COc1cccc(Oc2nccn3c(=O)n(CC(=O)Nc4cccc(Br)c4)nc23)c1,9.05,-6.35
CCCCOc1ccc(-c2cc3c4nnc(SCC(=O)Nc5cccc(C(C)=O)c5)n4ccn3n2)cc1,1.68,1.11
COc1cccc(CSc2nnc3c(=O)n(-c4ccc(Br)cc4)ccn23)c1,20.73,-1.68
COc1ccccc1CNC(=O)Cn1nc2c(SCc3ccc(Cl)cc3)nccn2c1=O,6.37,-3.98
Cc1nnc2ccc(S(=O)(=O)N(Cc3ccc(F)cc3)c3ccc4c(c3)OCO4)cn12,6.11,-4.59
